SMILES strings stand for the structures. Among all 200,000 compounds or so, about 18,000 (9%) were called active. Rule as the data show it: active = inhibition above about 50%; inactive = the rest. Many of the other results were omitted from the sample, so actives are more common in it than they were. Where a SMILES comes first, the peptide text is derived from it. [ ]: non-standard residue; d: D form. ξ: configuration not given here. ξM = CSCCC(N)C(=O)O

The test is described as follows: antileishmanial activity against promastigotes – primary screen (AID 1063).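 Also: promastigotes grown with compound for 44 hours at 28 °C.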 As to conditions: Leishmania major promastigotes, resazurin fluorescence viability; at 10 µM; active compounds read high.
As a reminder, the inhibition is the drop in the measured response relative to a control, in per cent. As for `CCOc1cccc(/C=C/c2ccc3ccccc3n2)c1OC(C)=O`, the inhibition is 66% (active).

Take `O=C(NCC1COc2ccccc2O1)C1(c2ccccc2)CCCC1` (stereo not given): the inhibition was 4.71% (inactive).

Consider `CC(C)(C)NC(=O)C(=O)NN=C1CCCCCCC1`, for which the inhibition was 9.68% (inactive).

As for `Cc1ccccc1N/C(SCc1ccc(Cl)cc1)=C(/C#N)C(N)=O`, the inhibition is 25.8% (inactive).

Take `COc1ccccc1N1CCN(C(=O)c2cc(-c3ccc(Cl)c(Cl)c3)on2)CC1`: the inhibition was -6.68% (inactive).

For the compound `CCOC(=O)c1cnc(-n2nc(C)cc2C)nc1-n1nc(C)cc1C`, the inhibition is 33% (inactive).

`CCN1CC(CN(C)Cc2nc(-c3ccc(Cl)cc3)no2)CC1=O` (stereo not given): the inhibition is -8.19% (inactive).

In the case of `O=C(N/N=C/c1sc(N2CCCCC2)nc1-c1cccs1)c1cccnc1`, the inhibition is 66.3% (active).

Turning to `COc1ccccc1-n1cnc2cc(NS(=O)(=O)c3ccccc3)ccc21`, the inhibition was 98.3% (active).

With `COc1ccc(-c2cc3nc(C)c(CCC(=O)NC(C)CCc4ccco4)c(C)n3n2)c(OC)c1` (stereo not given), the inhibition was 100% (active).

`CN(C)C(=O)CSc1n[nH]c(-c2ccco2)n1`: the inhibition was -3.34% (inactive).

In the case of `NC(=O)Cc1nc2scc(-c3ccc(Cl)cc3)c2c(=O)[nH]1`, the inhibition is 5.26% (inactive).

On to `COc1ccc(OC)c(CNC(=O)c2cc(=O)[nH]c3ccc(S(=O)(=O)N4CCCC4)cc23)c1`, for which the inhibition is -4.76% (inactive).

Consider `COc1ccc(N2CCN(C(=O)CNS(=O)(=O)c3ccc(C)c(C)c3)CC2)cc1`, for which the inhibition is 6.23% (inactive).

Regarding `CCC(=O)Nc1nc2ccccc2n1Cc1ccccc1C`, the inhibition was 97.5% (active).

On to `Cc1cc(NC(=O)/C=C/C(=O)N(CC(=O)NC2CCCC2)c2ccc(F)cc2)no1`, for which the inhibition is 5.25% (inactive).

As to `Cc1cc(-c2ccc(/C=N/n3cnnc3)o2)c([N+](=O)[O-])cc1C`, the inhibition is 2.14% (inactive).

On to `O=C(N/N=C/c1ccco1)c1ccc(NC(=O)C2CC2)cc1`, for which the inhibition is 5.98% (inactive).

As for `Cc1ccc(S(=O)(=O)N(C)c2ccc(OCC(=O)NC3=NCCS3)cc2)cc1`, the inhibition was 1.37% (inactive).

As to `COc1ccc(CS(=O)/C(Cl)=C(/Cl)C(=O)Nc2ccc(OC)nc2)cc1` (stereo not given), the inhibition was 101% (active).

Turning to `N#Cc1c(NC(=O)C2CCCO2)sc2c1CCCCC2` (stereo not given), the inhibition was 0.81% (inactive).

Consider `CN1CCN(S(=O)(=O)c2cccc(C(=O)N3CCc4ccccc43)c2)CC1`, for which the inhibition was 7% (inactive).

Take `COc1ccc(-c2csc(Nc3ccccn3)n2)cc1`: the inhibition is 15.6% (inactive).

Turning to `CCC(C)(C)n1nnnc1C(c1cccs1)N1CCN(Cc2ccccc2)CC1` (stereo not given), the inhibition was 50.4% (active).

Regarding `CCCn1nc(C(=O)Nc2ccc3nc(C)sc3c2)c2ccccc2c1=O`, the inhibition was 80.4% (active).

Consider `Clc1cccc(N=C2NN=C(c3ccc4c(c3)OCCO4)CS2)c1`, for which the inhibition was 4.41% (inactive).

In the case of `CCCCC(CC)CNC(=O)C(=O)C1C(=O)Nc2ccccc21` (stereo not given), the inhibition is -2.85% (inactive).

`CCOC(=O)Cc1csc(NC(=O)COc2ccc3c(C)cc(=O)oc3c2)n1`: the inhibition is 13.5% (inactive).

For `O=C(Nc1ccccc1Cl)/C(Cl)=C(\Cl)S(=O)c1ccccc1` (stereo not given), the inhibition is 101% (active).

For `Cc1ccc2nc(Nc3ncc4c(n3)CC(C)(C)CC4=O)nc(C)c2c1`, the inhibition was 9.71% (inactive).

As to `Cc1cc(C)c2nc(-c3cccnc3)cc(C(=O)Nc3ccc(S(=O)(=O)Nc4onc(C)c4C)cc3)c2c1`, the inhibition is -3.47% (inactive).

As to `O=c1cc(O)c(-c2cccc(C(F)(F)F)c2)c(Cl)[nH]1`, the inhibition is 16.3% (inactive).

For `CCOC(=O)/C(N=Nc1cc(C(=O)O)cc(C(=O)O)c1)=C(\O)CCl`, the inhibition was 50% (active).

For the compound `CSc1cccc(NC(=S)N(Cc2ccccc2)Cc2ccccn2)c1`, the inhibition was 17.4% (inactive).

Turning to `CCOc1ccc(S(=O)(=O)N(CC(=O)NCC(F)(F)F)Cc2ccco2)cc1`, the inhibition was -5.48% (inactive).

Consider `COc1ccc(C(=O)COC(=O)c2nn(C)c(=O)c3ccccc23)c(OC)c1`, for which the inhibition is -4.39% (inactive).

As for `Cc1cc2ccccn2c1C(=O)c1cccc(S(=O)(=O)N2CCOCC2)c1`, the inhibition was 15.2% (inactive).

As for `OCCC1CN(Cc2ccc3nsnc3c2)CCN1C1CCCC1` (stereo not given), the inhibition is 20.1% (inactive).

`COC(=O)c1ccc(NC(=O)Nc2ccc(C)cc2)cc1`: the inhibition was 91.7% (active).

Regarding `CC(C)(C)NC(=O)NC(=O)COC(=O)Cc1ccc(Cl)cc1Cl`, the inhibition was -4.1% (inactive).

As to `NNC(=O)c1cnn(-c2ccccc2)c1C(F)(F)F`, the inhibition was -1.35% (inactive).

On to `CCOC(=O)c1c(C)[nH]c(=S)c(C#N)c1-c1ccccc1`, for which the inhibition is -3.7% (inactive).

`O=S1(=O)CCN(Cc2ccccc2Cl)CC1`: the inhibition is -4.67% (inactive).

For `COC(=O)CNC(=O)C(CCSC)NC(C)=O` (stereo not given) (Ac-[ξM]-Gly-OMe), the inhibition was -3.76% (inactive).

In the case of `CCc1nc2ccccc2c(C(=O)NCc2ccc(OC)cc2)c1C`, the inhibition was -2.62% (inactive).

Consider `Cc1ccc(N2C(=O)SC(N(CC(=O)O)c3ccc(C)cc3)C2=O)cc1` (stereo not given), for which the inhibition was -0.34% (inactive).

Take `CN1CCN(C(=O)C2=C[C@H](c3ccc4c(c3)OCO4)C[C@H](OCc3ccc(CO)cc3)O2)CC1`: the inhibition was 5.67% (inactive).

For `CCOC(=O)c1sc2nc(CSc3ccccc3)[nH]c(=O)c2c1C`, the inhibition was 14.1% (inactive).

As to `Cn1c(=N)n(CC(O)c2ccccc2)c2ccccc21` (stereo not given), the inhibition was 3.48% (inactive).

Consider `CN(C)c1ccc(C(CC(=O)O)C(=O)O)cc1` (stereo not given), for which the inhibition is -3.91% (inactive).

On to `CCOC(=O)CSC1=N/C(=C/c2ccc(-n3cncn3)cc2)C(=O)N1C(C)=O`, for which the inhibition was 8.27% (inactive).

Regarding `CN(CC(=O)Nc1ccccc1[N+](=O)[O-])Cc1ccc(Br)cc1`, the inhibition is 5.69% (inactive).

Turning to `CCNC(=O)c1ccc(OCC(=O)Nc2ccc(F)cc2)c(OC)c1`, the inhibition is 0.66% (inactive).

As to `CCc1ccc(NC(=O)C(=O)N/N=C(\C)CC(=O)NCCOC)cc1`, the inhibition was -2.29% (inactive).

Turning to `Cc1cccc(Nc2nc3c(S(=O)(=O)c4ccccc4)nnn3c3ccccc23)c1C`, the inhibition was 57.1% (active).

With `Cc1ccc(S(=O)(=O)c2c(N)n(C)c3nc4ccccc4nc23)cc1`, the inhibition is 99.1% (active).

As for `O=C(CSc1cccc[n+]1[O-])c1ccc(-c2ccccc2)cc1`, the inhibition was -8.44% (inactive).

As for `Cc1cc(F)ccc1S(=O)(=O)Nc1ncnc2scc(-c3ccc(F)cc3)c12`, the inhibition was 64.1% (active).

In the case of `CC(=O)Nc1cccc(OCC(=O)/C=C2\N(C)c3ccccc3C2(C)C)c1`, the inhibition is 48.1% (inactive).

Regarding `O=C(/C=C/c1cn(-c2ccccc2)nc1-c1ccc2c(c1)OCCO2)NCCCN1CCOCC1`, the inhibition was 41.1% (inactive).

For `CC(=O)N1CCc2cc(Br)cc(S(=O)(=O)CCC(=O)Nc3c(C)n(C)n(-c4ccccc4)c3=O)c21`, the inhibition was -1.11% (inactive).

For the compound `Cn1cc(Cl)c(C(=O)NNC(=S)Nc2cccc(Cl)c2)n1`, the inhibition is -7.35% (inactive).

Regarding `Cc1ccccc1-c1nnc(SCC(=O)NCc2ccc3c(c2)OCO3)n1C`, the inhibition is -5.07% (inactive).

`CC(C)(C)n1nnnc1C(c1ccc(F)cc1)N1CCN(Cc2ccc3c(c2)OCO3)CC1` (stereo not given): the inhibition is 48.1% (inactive).

For `COC(=O)C1=C(C)N(c2ccc(Br)cc2)C(=O)/C1=C\c1ccco1`, the inhibition was 24.7% (inactive).

As for `O=C(OCC(=O)N1CCOCC1)c1ccc(N2CCOCC2)c([N+](=O)[O-])c1`, the inhibition was 0.36% (inactive).

Consider `CC1(C)OC(=O)C(=CSc2ccc(C(C)(C)C)cc2)C(=O)O1`, for which the inhibition is -9.81% (inactive).

Take `O=C(NCCCN1CCOCC1)c1ccccc1NS(=O)(=O)c1ccc(F)cc1`: the inhibition was -1.28% (inactive).

Regarding `COc1ccc(N2CCN(C(=O)C3CCN(S(=O)(=O)c4ccc(C)cc4)CC3)CC2)cc1`, the inhibition is 7.36% (inactive).

On to `C=CCN1C(=O)C(O)(CC(=O)c2ccccn2)c2ccccc21` (stereo not given), for which the inhibition was 3.64% (inactive).

On to `CCN(c1ccccc1)S(=O)(=O)c1cccc(C(=O)O)c1`, for which the inhibition was -3.46% (inactive).

In the case of `Cc1ccc(Cl)cc1NC(=S)N(CCN(C)C)Cc1cccs1`, the inhibition is 18.3% (inactive).

For the compound `COc1ccc(O)c(C(=O)c2cnc3c(c2)c(-c2ccc(F)cc2)c(C#N)c(=O)n3C)c1`, the inhibition is 52.4% (active).

As for `CN(C)S(=O)(=O)c1cccc(NC(=S)NCc2ccc3c(c2)OCO3)c1`, the inhibition is -0.11% (inactive).

For `Cc1ccc(C(=O)O)cc1NC(=O)c1ccc(Cn2nc(C)c(Cl)c2C)o1`, the inhibition was -7.15% (inactive).

For the compound `Cc1cccc(C(=O)Nc2ccc3c(c2)C(=O)N(CC(C)C)C3=O)c1`, the inhibition was -9.76% (inactive).

Take `CC(=O)Nc1ccc(NC(=O)C(C)n2c3ccccc3c3nc(=O)cc(C)n32)cc1` (stereo not given): the inhibition was 2.66% (inactive).

As to `Cc1cccc(N=Nc2c(C)[nH]n(-c3ccccc3)c2=O)c1`, the inhibition is -1.61% (inactive).

In the case of `COc1ccc(Oc2c(Cl)cnn(-c3ccccc3)c2=O)cc1`, the inhibition was 59.1% (active).

As to `COc1ccc(CCn2ccc(O)c(Cc3ccc(Cl)cc3Cl)c2=O)cc1OC`, the inhibition was 7.61% (inactive).

Turning to `CNC(=O)c1[nH]cnc1C(=O)N[C@@H](CC(C)C)C(=O)OC(C)(C)C`, the inhibition was -2.24% (inactive).

On to `Cc1ccc(-c2noc(CN3CCN(Cc4ccccc4)CC3)n2)cc1`, for which the inhibition is 52.1% (active).

In the case of `CCOC(=O)C1CCN(C(=O)Cn2cc(C#N)c3ccccc32)CC1`, the inhibition is 0.22% (inactive).

In the case of `COc1ccc(C(=O)NC(=S)Nc2ccc(N3CCCC3)cc2)cc1OC`, the inhibition is 26.5% (inactive).

Consider `COc1ccccc1N(C)S(=O)(=O)c1ccc(Cl)c(C(=O)N2CCC(C(N)=O)CC2)c1`, for which the inhibition was -3.28% (inactive).

In the case of `CN(C)c1ccc(CNC23CN4CN(CN(C4)C2)C3)cc1`, the inhibition was -1.82% (inactive).

Consider `CCOc1ccc(/C=C(/NC(=O)c2ccccc2)C(=O)NCCC(=O)O)cc1`, for which the inhibition is -5.96% (inactive).

Consider `c1ccc(-c2noc(-c3cccs3)n2)nc1`, for which the inhibition is -1.93% (inactive).

Consider `CC(C)(C)C(=O)N(Cc1ccccc1)c1ccccn1`, for which the inhibition is -4.68% (inactive).

Turning to `CCn1c(-c2cccnc2Cl)nc2cc(C)c(C)cc21`, the inhibition was 10% (inactive).

Consider `CN(C)C(=O)c1cccn(Cc2cccc(C(F)(F)F)c2)c1=O`, for which the inhibition was -8.4% (inactive).

In the case of `COCCNC(=O)C(c1ccc(O)cc1)N(C(=O)CCC(=O)Nc1nccs1)c1ccc(C)cc1` (stereo not given), the inhibition was -10.6% (inactive).

As for `Cc1ccc(-n2c(SCC(=O)Nc3ncc(Cl)cc3Cl)nc3ccccc32)cc1`, the inhibition is 89.5% (active).

In the case of `O=C1CC(N2CCN(c3ccc(F)cc3)CC2)C(=O)N1c1ccccc1` (stereo not given), the inhibition was -0.81% (inactive).

On to `CC(C)N(Cc1nc(-c2ccc3c(c2)OCO3)no1)CC1CCC(=O)N1` (stereo not given), for which the inhibition is -6.4% (inactive).

Source of the values: PubChem BioAssay AID1063 (University of Pittsburgh Molecular Library Screening Center, 2008).
